Assay results as given in PubChem BioAssay (EPA / NIEHS).
Inconclusive results are not listed. Active and inactive are the calls of the source. The calls were made as follows: active = hit-call score of the fitted dose curve at least 0.9, where 1 is the maximum; inconclusive = response in the unintended direction; inactive = score below 0.9.

What follows are compounds tested against human Retinoic Acid Receptor gamma (RARg), RARG (gene 5916) (UniProt P13631) (assay: ATG_RARg_TRANS: Attagene TRANS-FACTORIAL HepG2 Assay for human Retinoic Acid Receptor gamma (RARg) (AID 2283009)).
In short: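 Readout: reporter transcript levels via RT-PCR, 6-FAM primer-extension labelling, HpaI digestion and capillary electrophoresis. Cells: HepG2 carrying transfected RARg-GAL4 chimera plus UAS reporter set. Dosing 24 h; DMSO negative control.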

Chain of human Retinoic Acid Receptor gamma (RARg), RARG (gene 5916) (P13631 whole entry, looked up, the tested form may be a part): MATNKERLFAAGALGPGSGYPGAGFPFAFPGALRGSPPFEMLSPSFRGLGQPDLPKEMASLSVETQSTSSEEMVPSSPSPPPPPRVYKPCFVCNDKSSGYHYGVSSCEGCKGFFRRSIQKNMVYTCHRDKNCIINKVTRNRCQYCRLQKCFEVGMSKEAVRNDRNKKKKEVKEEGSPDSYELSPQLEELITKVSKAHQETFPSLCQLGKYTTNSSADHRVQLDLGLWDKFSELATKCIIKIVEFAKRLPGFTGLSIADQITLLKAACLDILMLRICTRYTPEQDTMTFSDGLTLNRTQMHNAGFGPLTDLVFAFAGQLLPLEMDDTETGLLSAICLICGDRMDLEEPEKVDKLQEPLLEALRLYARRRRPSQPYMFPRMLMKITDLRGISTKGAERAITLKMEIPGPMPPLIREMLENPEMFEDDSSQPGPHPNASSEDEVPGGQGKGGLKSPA

Row | Structure (SMILES) | outcome
1 | Nc1c(Cl)c(Cl)c(Cl)c(Cl)c1Cl | inactive
2 | COC(=O)c1ccccc1S(=O)(=O)NC(=O)Nc1nc(C)cc(C)n1 | inactive
3 | O=S(=O)(c1ccccc1)c1ccccc1 | inactive
4 | CC1CCCC1.[C-]#[O+].[C-]#[O+].[C-]#[O+].[Mn] | inactive
5 | Oc1cc(Cl)ccc1Cl | inactive

What follows are compounds tested against human RAR-related Orphan Receptor beta (RORb), RORB (gene 6096) (UniProt Q92753) (assay: ATG_RORb_TRANS: Attagene TRANS-FACTORIAL HepG2 Assay for human RAR-related Orphan Receptor beta (RORb) (AID 2283010)).
In short: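 HepG2, transient MRTU transfection (GAL4-UAS reporters, exogenous NR-Gal4 chimeras); 24 h compound exposure; total RNA → RT-PCR → 6-FAM primer extension → HpaI digest → CE fluorescence. Positive direction vs DMSO baseline.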

Chain of human RAR-related Orphan Receptor beta (RORb), RORB (gene 6096) (Q92753 whole entry, looked up, the tested form may be a part): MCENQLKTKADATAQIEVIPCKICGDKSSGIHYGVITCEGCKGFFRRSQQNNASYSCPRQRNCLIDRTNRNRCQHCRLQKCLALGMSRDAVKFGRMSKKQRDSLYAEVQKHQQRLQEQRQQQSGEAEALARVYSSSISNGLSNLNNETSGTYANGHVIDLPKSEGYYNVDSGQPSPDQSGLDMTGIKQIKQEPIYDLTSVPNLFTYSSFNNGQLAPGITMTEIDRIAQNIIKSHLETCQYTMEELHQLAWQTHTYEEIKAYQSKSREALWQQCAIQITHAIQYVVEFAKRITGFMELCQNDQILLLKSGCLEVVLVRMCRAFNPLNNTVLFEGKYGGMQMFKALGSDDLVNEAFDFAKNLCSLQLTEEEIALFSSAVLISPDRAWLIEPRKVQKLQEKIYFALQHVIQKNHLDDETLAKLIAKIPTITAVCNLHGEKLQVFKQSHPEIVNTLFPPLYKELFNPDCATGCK

Row | Structure (SMILES) | outcome
6 | C#CC1(O)CCCCC1 | inactive
7 | O=c1[nH]c(Cl)c(Cl)cc1Cl | inactive
8 | [CH3][Sn]([Cl])([Cl])[Cl] | inactive
9 | COC(=O)c1ccccc1S(=O)(=O)NC(=O)Nc1nc(C)cc(C)n1 | inactive
10 | Nc1ccccc1C(=O)OCCc1ccccc1 | inactive
11 | O=C(O)CCCc1ccc(N(CCCl)CCCl)cc1 | inactive
12 | [CH3][Sn]([CH3])([Cl])[Cl] | inactive
13 | O=P1(NCCCl)OCCCN1CCCl (stereo unspecified) | inactive
14 | CC(Cc1ccc(C(C)(C)C)cc1)CN1C[C@@H](C)O[C@@H](C)C1 (stereo partly specified) | inactive
15 | O=C(O)c1cc[c]([Hg][Cl])cc1 | inactive
16 | C[N+](C)(C)CC(=O)O | inactive
17 | CN(C)C(=O)C(c1ccccc1)c1ccccc1 | inactive
18 | [Cl][Sb]([Cl])[Cl] | inactive
19 | O=[N+]([O-])O.O=[N+]([O-])O.[Cd] | inactive

What follows are compounds tested against human RAR-related Orphan Receptor gamma (RORg), RORC (gene 6097) (UniProt P51449) (assay: ATG_RORg_TRANS: Attagene TRANS-FACTORIAL HepG2 Assay for human RAR-related Orphan Receptor gamma (RORg) (AID 2283011);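 as to AC50: potency for induction of reporter transcripts above DMSO so activators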).
In short: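 Readout: reporter transcript induction (RT-PCR, fluorescent primer extension, capillary electrophoresis) after 24 h compound exposure of transiently transfected HepG2 cells carrying a RORg-Gal4 chimera and GAL4-UAS reporters; DMSO served as baseline, with increasing signal fitted.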

Chain of human RAR-related Orphan Receptor gamma (RORg), RORC (gene 6097) (P51449 whole entry, looked up, the tested form may be a part): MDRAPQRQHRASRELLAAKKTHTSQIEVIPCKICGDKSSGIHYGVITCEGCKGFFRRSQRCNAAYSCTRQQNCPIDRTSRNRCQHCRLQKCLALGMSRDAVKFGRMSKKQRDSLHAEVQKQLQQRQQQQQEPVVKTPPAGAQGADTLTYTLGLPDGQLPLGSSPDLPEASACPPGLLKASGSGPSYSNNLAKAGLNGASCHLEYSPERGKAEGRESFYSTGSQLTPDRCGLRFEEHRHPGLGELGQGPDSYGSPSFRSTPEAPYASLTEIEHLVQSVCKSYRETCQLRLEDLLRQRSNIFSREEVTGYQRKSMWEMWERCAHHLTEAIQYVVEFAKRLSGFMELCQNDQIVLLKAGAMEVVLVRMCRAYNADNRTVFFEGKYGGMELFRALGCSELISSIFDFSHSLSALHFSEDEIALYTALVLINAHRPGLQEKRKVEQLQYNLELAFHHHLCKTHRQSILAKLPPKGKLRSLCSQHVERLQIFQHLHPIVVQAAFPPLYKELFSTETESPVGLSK

Row | Structure (SMILES) | outcome | AC50
20 | Nc1ccc(-c2ccc(N)c(N)c2)cc1N | inactive | –
21 | C#CC1(O)CCCCC1 | inactive | –
22 | O=c1[nH]c(Cl)c(Cl)cc1Cl | inactive | –
23 | CCC(C)c1cc(C(C)(C)C)cc(-n2nc3ccccc3n2)c1O (stereo unspecified) | inactive | –
24 | [CH3][Sn]([Cl])([Cl])[Cl] | inactive | –
25 | Nc1ccccc1C(=O)OCCc1ccccc1 | inactive | –
26 | COC(C)(C)CCC[C@H](C)C/C=C/C(C)=C/C(=O)OC(C)C | inactive | –
27 | [CH3][Sn]([CH3])([Cl])[Cl] | inactive | –
28 | BrCBr | inactive | –
29 | C[N+](C)(C)CC(=O)O | inactive | –
30 | CN(C)C(=O)C(c1ccccc1)c1ccccc1 | inactive | –
31 | C=CCc1ccc(OC(=O)Cc2ccccc2)c(OC)c1 | inactive | –
32 | [Cl][Sb]([Cl])[Cl] | inactive | –
33 | CCC(=O)c1ccc(Cl)cc1 | inactive | –
34 | O=[N+]([O-])c1cc(C(F)(F)F)c(Cl)c([N+](=O)[O-])c1Cl | – | 7.97 µM (active)

Each compound was assayed against Retinoic acid receptor RXR-alpha (Homo sapiens) (UniProt P19793) (assay: ATG_RXRa_TRANS: Attagene TRANS-FACTORIAL HepG2 Assay for human Retinoid X Receptor alpha (RXRa) (AID 2283012)).
In short: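 Read-out: fluorescent reporter-transcript fragments quantified by capillary electrophoresis after RT-PCR. Transiently transfected HepG2 cells carrying GAL4-UAS reporters and NR-GAL4 chimeras were exposed to chemical for 24 h; activity scored as increase over DMSO.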

Chain of Retinoic acid receptor RXR-alpha (Homo sapiens) (P19793 whole entry, looked up, the tested form may be a part): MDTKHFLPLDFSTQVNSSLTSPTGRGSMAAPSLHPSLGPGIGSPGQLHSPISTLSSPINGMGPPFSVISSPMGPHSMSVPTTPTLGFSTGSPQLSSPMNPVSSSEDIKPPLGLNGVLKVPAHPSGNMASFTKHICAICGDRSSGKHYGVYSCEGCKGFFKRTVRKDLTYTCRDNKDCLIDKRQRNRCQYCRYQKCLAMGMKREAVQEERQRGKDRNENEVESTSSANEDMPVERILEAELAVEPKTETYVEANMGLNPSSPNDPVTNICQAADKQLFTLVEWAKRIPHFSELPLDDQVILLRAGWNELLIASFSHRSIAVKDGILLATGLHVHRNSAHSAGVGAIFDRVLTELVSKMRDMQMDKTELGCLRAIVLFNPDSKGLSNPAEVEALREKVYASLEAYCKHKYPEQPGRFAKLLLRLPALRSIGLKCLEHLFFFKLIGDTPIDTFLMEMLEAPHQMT

Row | Structure (SMILES) | outcome
35 | Nc1ccc(-c2ccc(N)c(N)c2)cc1N | inactive
36 | CCOP(O)OCC | inactive
37 | O=c1[nH]c(Cl)c(Cl)cc1Cl | inactive
38 | Nc1c(Cl)c(Cl)c(Cl)c(Cl)c1Cl | inactive
39 | Nc1ccccc1C(=O)OCCc1ccccc1 | inactive
40 | N#Cc1cccc(C#N)c1 | inactive
41 | O=C(O)CCCc1ccc(N(CCCl)CCCl)cc1 | inactive
42 | COc1ncc(F)c2nc(S(=O)(=O)Nc3c(F)cccc3F)nn12 | inactive
43 | COC(C)(C)CCC[C@H](C)C/C=C/C(C)=C/C(=O)OC(C)C | inactive
44 | CC(Cc1ccc(C(C)(C)C)cc1)CN1C[C@@H](C)O[C@@H](C)C1 (stereo partly specified) | inactive
45 | O=C(O)c1cc[c]([Hg][Cl])cc1 | inactive
46 | C[N+](C)(C)CC(=O)O | inactive
47 | O=S(=O)(c1ccccc1)c1ccccc1 | inactive
48 | Clc1ccc(-c2ccccc2)cc1 | inactive
49 | CN(C)C(=O)C(c1ccccc1)c1ccccc1 | inactive
50 | C=CCc1ccc(OC(=O)Cc2ccccc2)c(OC)c1 | inactive
51 | O=P(O)(Oc1ccccc1)Oc1ccccc1 | inactive
52 | CC1CCCC1.[C-]#[O+].[C-]#[O+].[C-]#[O+].[Mn] | inactive
53 | O=C(O)COc1ccccc1 | inactive
54 | CCC(=O)c1ccc(Cl)cc1 | inactive
55 | O=CNC(N1CCN(C(NC=O)C(Cl)(Cl)Cl)CC1)C(Cl)(Cl)Cl (stereo unspecified) | inactive
56 | Oc1cc(Cl)ccc1Cl | inactive
57 | C[C@]12CCC(=O)C(O)=C1CC[C@@H]1[C@@H]2CC[C@]2(C)C(=O)CC[C@@H]12 | inactive
58 | O=[N+]([O-])O.O=[N+]([O-])O.[Cd] | inactive

Each compound was assayed against human Retinoid X Receptor beta (RXRb), RXRB (gene 6257) (UniProt P28702) (assay: ATG_RXRb_TRANS: Attagene TRANS-FACTORIAL HepG2 Assay for human Retinoid X Receptor beta (RXRb) (AID 2283013)).
In short: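 Read-out: reporter mRNA induction via RT-PCR plus capillary electrophoresis fluorescence, analysed as signal increase relative to DMSO. Cells were human HepG2, transiently transfected with GAL4-UAS reporter constructs and chimeric receptor-Gal4 fusions, dosed for 24 h.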

Chain of human Retinoid X Receptor beta (RXRb), RXRB (gene 6257) (P28702 whole entry, looked up, the tested form may be a part): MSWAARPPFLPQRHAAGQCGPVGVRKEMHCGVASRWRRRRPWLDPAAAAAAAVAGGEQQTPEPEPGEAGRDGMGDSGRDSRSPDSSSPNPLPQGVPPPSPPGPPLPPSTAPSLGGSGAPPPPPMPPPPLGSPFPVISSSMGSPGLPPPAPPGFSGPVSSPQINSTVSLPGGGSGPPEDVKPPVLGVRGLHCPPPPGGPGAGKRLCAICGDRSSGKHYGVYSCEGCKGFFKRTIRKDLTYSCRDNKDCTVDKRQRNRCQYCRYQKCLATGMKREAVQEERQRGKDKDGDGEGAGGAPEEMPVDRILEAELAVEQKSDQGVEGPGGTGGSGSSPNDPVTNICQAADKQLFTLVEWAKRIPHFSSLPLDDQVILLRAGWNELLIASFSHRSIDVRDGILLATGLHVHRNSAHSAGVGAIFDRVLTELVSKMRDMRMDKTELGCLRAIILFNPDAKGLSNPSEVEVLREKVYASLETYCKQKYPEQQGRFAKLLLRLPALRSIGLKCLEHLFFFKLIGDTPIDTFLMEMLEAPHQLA

Row | Structure (SMILES) | outcome
59 | Nc1ccc(-c2ccc(N)c(N)c2)cc1N | inactive
60 | C#CC1(O)CCCCC1 | inactive
61 | COC(=O)c1ccccc1S(=O)(=O)NC(=O)Nc1nc(C)cc(C)n1 | inactive
62 | O=C(O)CCCc1ccc(N(CCCl)CCCl)cc1 | inactive
63 | [CH3][Sn]([CH3])([Cl])[Cl] | inactive
64 | CCc1cccc(C)c1N(C(=O)CCl)[C@@H](C)COC | inactive
65 | CC(Cc1ccc(C(C)(C)C)cc1)CN1C[C@@H](C)O[C@@H](C)C1 (stereo partly specified) | inactive
66 | Clc1ccc(-c2ccccc2)cc1 | inactive
67 | CN(C)C(=O)C(c1ccccc1)c1ccccc1 | inactive
68 | O=P(O)(Oc1ccccc1)Oc1ccccc1 | inactive
69 | CC1CCCC1.[C-]#[O+].[C-]#[O+].[C-]#[O+].[Mn] | inactive
70 | Cc1ccc(N(SC(F)(Cl)Cl)S(=O)(=O)N(C)C)cc1 | inactive
71 | SCc1ccco1 | inactive

Each compound was assayed against human Thyroid Receptor alpha (THRa1), THRA (gene 7067) (UniProt P10827) (assay: ATG_THRa1_TRANS: Attagene TRANS-FACTORIAL HepG2 Assay for human Thyroid Receptor alpha (THRa1) (AID 2283014)).
In short: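 HepG2 cells transiently transfected with multiplexed GAL4-UAS reporter units for exogenous chimeric THRa1-Gal4; reporter mRNA measured 24 h after dosing by RT-PCR, 6-FAM labelling, HpaI digestion and capillary electrophoresis. Gain-of-signal fitted versus DMSO baseline.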

Chain of human Thyroid Receptor alpha (THRa1), THRA (gene 7067) (P10827 whole entry, looked up, the tested form may be a part): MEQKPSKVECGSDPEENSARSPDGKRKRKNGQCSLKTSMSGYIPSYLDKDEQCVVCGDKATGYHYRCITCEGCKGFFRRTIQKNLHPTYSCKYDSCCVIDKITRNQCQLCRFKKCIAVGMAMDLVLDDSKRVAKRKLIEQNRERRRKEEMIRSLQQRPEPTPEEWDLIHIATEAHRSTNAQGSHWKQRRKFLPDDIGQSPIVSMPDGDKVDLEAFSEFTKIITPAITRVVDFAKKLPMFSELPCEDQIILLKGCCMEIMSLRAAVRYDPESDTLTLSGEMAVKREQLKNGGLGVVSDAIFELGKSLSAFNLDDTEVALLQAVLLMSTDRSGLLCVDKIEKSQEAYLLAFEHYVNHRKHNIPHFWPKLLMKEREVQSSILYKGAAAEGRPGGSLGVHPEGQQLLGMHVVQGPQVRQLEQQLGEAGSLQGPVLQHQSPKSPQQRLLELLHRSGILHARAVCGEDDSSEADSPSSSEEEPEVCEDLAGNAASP

Row | Structure (SMILES) | outcome
72 | CCOP(O)OCC | inactive
73 | O=c1[nH]c(Cl)c(Cl)cc1Cl | inactive
74 | CCC(C)c1cc(C(C)(C)C)cc(-n2nc3ccccc3n2)c1O (stereo unspecified) | inactive
75 | Nc1c(Cl)c(Cl)c(Cl)c(Cl)c1Cl | inactive
76 | Nc1ccccc1C(=O)OCCc1ccccc1 | inactive
77 | Nc1cc(Cl)cc(Cl)c1 | inactive
78 | COC(C)(C)CCC[C@H](C)C/C=C/C(C)=C/C(=O)OC(C)C | inactive
79 | BrCBr | inactive
80 | CC(Cc1ccc(C(C)(C)C)cc1)CN1C[C@@H](C)O[C@@H](C)C1 (stereo partly specified) | inactive
81 | O=C(O)c1cc[c]([Hg][Cl])cc1 | inactive
82 | O=S(=O)(c1ccccc1)c1ccccc1 | inactive
83 | C=CCc1ccc(OC(=O)Cc2ccccc2)c(OC)c1 | inactive
84 | O=P(O)(Oc1ccccc1)Oc1ccccc1 | inactive
85 | CC1CCCC1.[C-]#[O+].[C-]#[O+].[C-]#[O+].[Mn] | inactive
86 | [Cl][Sb]([Cl])[Cl] | inactive
87 | CCC(=O)c1ccc(Cl)cc1 | inactive
88 | Cc1ccc(N(SC(F)(Cl)Cl)S(=O)(=O)N(C)C)cc1 | inactive
89 | O=CNC(N1CCN(C(NC=O)C(Cl)(Cl)Cl)CC1)C(Cl)(Cl)Cl (stereo unspecified) | inactive
90 | O=[N+]([O-])c1cc(C(F)(F)F)c(Cl)c([N+](=O)[O-])c1Cl | inactive
91 | CSc1nc(N=[N+]=[N-])nc(NC(C)C)n1 | inactive
